For 59 compounds, fluorescence intensity results are on record in PubChem BioAssay AID624483 (NMMLSC, 2012).

Out of some 360,000 compounds screened, about 11,000 (3.1%) were called active. Inconclusive results (about 2%) are left out. No stated cut-off is given here; in the data, active means fluorescence intensity above about 16000; inconclusive means no clear call, values can overlap the other calls; inactive means below that. Many of the other results were omitted from the sample, so actives are more common in it than they were.

The nature of the assay: compound fluorescence in toxin protease inhibitor counterscreen, primary screen, artefact control for toxin protease inhibitor project, biochemical, multiplex microsphere, HTS (AID 624483). The note with it: compound autofluorescence counterscreen, microsphere flow cytometry; active compounds read high. For orientation: Counterscreens check selectivity or assay interference.
Consider `Cc1c(NC(=O)c2cc(-c3ccc(Br)cc3)on2)c(=O)n(-c2ccccc2)n1C`, for which the fluorescence intensity was 5870 (inactive). Take `COC(=O)[C@@]1(Cc2ccc(OC)cc2)[C@H]2c3cc(C(=O)N4CCCC4)n(Cc4ccc(OC(F)(F)F)cc4)c3C[C@H]2CN1C(=O)c1ccccc1`: the fluorescence intensity was 5540 (inactive). As for `Nc1ccccc1Sc1cc(Cl)nnc1Cl`, the fluorescence intensity was 3840 (inactive). For `Cc1cccc(/C(N)=N/OC(=O)c2ccccc2Cl)c1` the value was 2520 (inactive); for `O=C1/C(=C/c2ccc3c(c2)OCO3)Oc2cc(OCC(=O)N3CC(O)C[C@H]3C(=O)O)ccc21` (some centres undefined), 5670 (inactive); for `CCOC(=O)C1CCN(c2ncnc3c2oc2ccc(Br)cc23)CC1`, 22700 (active). `O=C(CSc1nnc(COc2ccc(Cl)cc2)n1Cc1ccco1)N1CCNC1=O`: the fluorescence intensity was 5560 (inactive).

`CCn1c(CSc2ncccn2)nnc1SCC(=O)N1c2ccccc2CC1C` (centres undefined): the fluorescence intensity was 23500 (active). With `COCc1nc2ccccc2n1Cc1ccccc1Br`, the fluorescence intensity is 20400 (active).

Take `O=c1c2ccccc2[nH]c(=S)n1-c1cccc(Cl)c1`: the fluorescence intensity was 4010 (inactive). The same measure for `CC(=O)c1cc2c(cc1NC(=O)CN1CCCCCC1)OCO2`: 3760 (inactive); for `CC(C)(C)c1ccc(CN2C(=O)c3ccccc3S2(=O)=O)cc1`: 3970 (inactive); for `Clc1ccc2c(c1)C1=C(C(c3ccncc3)O2)C(c2ccc(Br)cc2)n2ncnc2N1` (centres undefined): 16600 (active). For `O=C(CN1C(=O)NC(Cc2ccccc2)(Cc2ccccc2)C1=O)NCC1CCCCC1`, the fluorescence intensity was 20200 (active). The same measure for `Cc1cccc(-n2c(N)c(C(=O)N3CCN(C)CC3)sc2=S)c1`: 2920 (inactive); for `COc1ccc(CC(=O)Nc2c(C(N)=O)oc3ccccc23)cc1`: 6330 (inactive).

For the compound `N#C/C(=C\c1ccc(N2CCOCC2)o1)C(=O)N1CCOCC1`, the fluorescence intensity was 3190 (inactive). As for `O=S1(=O)CC(N2CCN(CCO)CC2)CN1Cc1cn(Cc2ccc(Cl)cc2)nn1` (centres undefined), the fluorescence intensity was 5500 (inactive). The same measure for `COc1ccc(/C(O)=C2/C(=O)C(=O)N(CCCN(C)C)C2c2ccccc2)cc1OC` (centres undefined): 21200 (active).

Regarding `c1ccc2[nH]c(-c3nc4ccccc4[nH]3)nc2c1`, the fluorescence intensity is 16500 (active). Consider `Cn1c(SCC(=O)C(C)(C)C)nnc1-c1ccccn1`, for which the fluorescence intensity was 9760 (inactive). For `COc1ccc(C2CC(c3ccccc3)=NN2C(=O)COC(=O)COc2ccccc2)cc1` (centres undefined) the value was 4620 (inactive); for `Cc1ccccc1SCC(=O)OCC(=O)N1CC(=O)Nc2ccccc21`, 3940 (inactive); for `Cc1ccc(NC(=O)c2ccc(S(=O)(=O)NCC3CCCO3)cc2)cc1C` (centres undefined), 4660 (inactive).

Take `CC(C)(C)C(=O)N(Cc1ccccc1)c1ccccn1`: the fluorescence intensity was 4430 (inactive).

Turning to `C=CCC[C@@H](CCCCC)OC(=O)/C=C/[C@@H](O)[C@H](O)C[C@H](O)CC=C`, the fluorescence intensity was 6190 (inactive). `COC(=O)Cc1nc2c(N)nc(N)nc2[nH]c1=O`: the fluorescence intensity was 4130 (inactive). The same measure for `Cc1sc2nc(CC(N)=O)[nH]c(=O)c2c1-c1ccccc1`: 2450 (inactive). The same measure for `COC(=O)Nc1ccc(S(=O)(=O)N2CCN(CCN3C(=O)C4C5C=CC(C5)C4C3=O)CC2)cc1` (centres undefined): 21300 (active); for `Cc1ccc(NC(=O)NC2CCCCC2)cc1S(=O)(=O)N1CCOCC1`: 3370 (inactive). The same measure for `O=C(CNC(=O)COc1ccccc1)NCCc1ccccn1`: 3410 (inactive); for `CN(Cc1ccc(C(F)(F)F)cc1)C(=O)[C@H]1O[C@@H](n2cnc3c(N)ncnc32)[C@H](O)[C@@H]1O`: 4210 (inactive); for `Cc1ccc(-c2noc(CSc3nnc(-c4cccs4)n3C)n2)cc1`: 9700 (inactive). Regarding `Brc1ccc(C2CC(c3ccccc3)=Nc3ccccc3N2)cc1` (centres undefined), the fluorescence intensity was 2950 (inactive). Take `Cc1noc(NS(=O)(=O)c2ccc(N3CC(O)=C(c4ccccc4)C3=N)cc2)c1C`: the fluorescence intensity was 2440 (inactive). The same measure for `C#CCCCc1nc2ccccc2c(=O)n1N`: 2060 (inactive); for `COc1ccc(NS(=O)(=O)c2cccc(C(=O)NCCc3ccc(S(N)(=O)=O)cc3)c2)cc1`: 8740 (inactive); for `CCOC(=O)N1CCN(C(=O)C[C@@H]2C[C@@]3(C(=O)OC)CCCCC=C3N(CCC3=CCCCC3)C2=O)CC1`: 5780 (inactive). The same measure for `C=CCc1cccc2cc(C(=O)Nc3ccc(NC(C)=O)cc3)c(=O)oc12`: 4060 (inactive); for `O=C(c1cc2nc(-c3ccccc3)cc(-c3ccccc3)n2n1)N1CCC2(CC1)OCCO2`: 2800 (inactive); for `CC(C)n1c(NCc2c[nH]c3ccccc23)nc2ccccc21`: 2940 (inactive).

Consider `OCCc1ccc(NCCc2ccco2)cc1`, for which the fluorescence intensity was 6000 (inactive). The same measure for `COc1ccc(COC[C@H](CC(C)C)N2CCN(C(=O)c3cccc(C(F)(F)F)c3)CCC2=O)cc1`: 4210 (inactive); for `Nc1ncnc2c1ncn2[C@@H]1O[C@H](C(=O)N2CCCN(Cc3ccccc3F)CC2)[C@@H](O)[C@H]1O`: 5460 (inactive); for `C=C(C)C1CC=C(C)/C(=N\NC(=O)CNc2ccccc2OC)C1` (centres undefined): 2580 (inactive). For `CCOC(=O)C1(CCOc2ccccc2)CCN(Cc2cc(OC)cc(OC)c2)CC1` the value was 3960 (inactive); for `O=C(O)Cc1ccc(NC(=O)c2cccs2)cc1`, 19700 (active). For `O=C1CCCc2c1[nH]c1ccc(Br)cc21` the value was 10300 (inactive); for `CCCCCc1c(Cc2ccccc2)ncn1CCc1ccccc1OC`, 4640 (inactive); for `COC(=O)[C@@]1(Cc2ccc(F)cc2)[C@H]2c3cc(C(=O)N4CCCC4)n(C[C@H](O)CO)c3C[C@H]2CN1C(=O)c1ccccc1`, 4320 (inactive). Regarding `O=C(CC(c1ccccc1)c1ccccc1)NCC(O)c1ccc([N+](=O)[O-])cc1` (centres undefined), the fluorescence intensity is 3190 (inactive). For `Cc1nnc(SCCCn2c(N3CCCCC3)nc3c2c(=O)[nH]c(=O)n3C)s1` the value was 20700 (active); for `CCOc1ccc(C(=O)NC2CCN(CC(=O)NCc3cccs3)CC2)cc1`, 4320 (inactive); for `COc1ccc(CCCc2nnc(SCc3nc4ccccc4c(=O)[nH]3)n2C)cc1`, 4610 (inactive). For `COc1ccccc1CNC(=O)C1CCN(c2nc3ccccc3o2)CC1` the value was 21300 (active). For `CCOC(=O)C1CCCN(C(=O)c2cccc3ccccc23)CC1` (centres undefined) the value was 3960 (inactive); for `Cc1cccc(-c2cnc(C(O)c3ccc4ccccc4c3)[nH]2)c1` (centres undefined), 3610 (inactive). For `CCOc1ccccc1N=C1NC(=O)CS1`, the fluorescence intensity was 23300 (active).

In the case of `CCOC(=O)c1cc2cc(C)ccc2[nH]1`, the fluorescence intensity was 4370 (inactive).
